Shown are actives, neighbours in structure and some others; about 0.78% of the full set was active somewhere.
RECQ1 helicase – qHTS Assay for Inhibitors of RecQ-Like Dna Helicase 1 (RECQ1); 240,000 compounds, 0.54% hits; Potency, µM (highest dose often 57.3 µM), inactives show top-dose activity, negative = inhibition, usual class: inhibitors; RECQ1 DNA unwinding, red fluorescence kinetic read;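 also: plate controls were vehicle for no effect and no enzyme for full effect; nearly all actives have a fitted effect of over 30% in size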
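50 nM RECQ1T1 preincubated 15 min with compound in Tris pH 8.0 buffer with MgCl2, DTT, Tween-20 and 2.5 ug/ml poly(dI-dC); started with 200 nM TAMRA/BHQ-2 forked duplex and 2 mM ATP. Unwinding read as fluorescence (525/598 nm), two reads 2 h apart.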
BLM inh – qHTS Assay for Inhibitors of Bloom's syndrome helicase (BLM). RecQ-like DNA helicase BLM (Homo sapiens), P54132. recombinant BLM DNA unwinding, fluorescence dequenching. Potency, µM (doses to about 56.1 µM), for inactives: top-dose activity change, negative = inhibition, actives largely listed as inhibitors. 350,000 compounds, 0.2% hits. AID 2528, 2010;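 also: plate controls were vehicle for no effect and no enzyme for full effect; nearly all actives have a fitted effect of over 35% in size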
L3MBTL1 inh-1 – qHTS Assay for the Inhibitors of L3MBTL1. Lethal(3)malignant brain tumor-like protein 1 (Homo sapiens), Q9Y468. Potency, µM (titrated, usually from 57.1 µM), for the others: at the highest dose activity, negative = inhibition, most hits filed as inhibitors. AlphaScreen L3MBTL1–H3K9me1 peptide binding. 230,000 compounds, 0.66% hits; also: % is scaled to controls: 0 for no effect and ±100 for the full control effect; nearly all actives have a fitted effect of over 60% in size
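First, the protein-peptide complex forms for 30 min at room temperature (L3MBTL1 50 nM, biotinylated H3K9me1 peptide 75 nM). Next, compounds are pin-transferred and incubated 30 min. Finally, AlphaScreen beads are added and read after 30 min.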
APE1 inh-1 – qHTS Assay for Inhibitors of the Human Apurinic/apyrimidinic Endonuclease 1 (APE1). AID 2517, 2012. 350,000 compounds, 0.35% hits. recombinant APE1, TAMRA/BHQ-2 abasic DNA cleavage fluorescence. Potency, µM (series often up to 65.8 µM), without a hit: at the top dose activity change, negative = inhibition, actives largely listed as inhibitors. DNA repair nuclease/redox regulator APEX1 (Homo sapiens), P27695;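 also: plate controls were vehicle for no effect and reference inhibitor for full effect; nearly all actives have a fitted effect of over 55% in size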
Target sequence (P27695 whole entry, looked up): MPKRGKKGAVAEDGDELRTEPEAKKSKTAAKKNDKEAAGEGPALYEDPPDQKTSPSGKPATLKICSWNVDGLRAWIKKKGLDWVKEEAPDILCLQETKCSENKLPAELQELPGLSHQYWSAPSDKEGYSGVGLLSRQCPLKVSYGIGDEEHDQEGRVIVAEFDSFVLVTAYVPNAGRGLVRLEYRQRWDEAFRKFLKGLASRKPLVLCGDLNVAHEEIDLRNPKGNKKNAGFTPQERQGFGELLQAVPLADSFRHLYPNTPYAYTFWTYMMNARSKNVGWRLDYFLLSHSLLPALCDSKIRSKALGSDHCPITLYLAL
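Quantitative HTS: incision of a TAMRA/BHQ-2 double-stranded substrate bearing a tetrahydrofuran abasic site by 0.75 nM APE1 raises fluorescence. Substrate 50 nM final, added after 15 min compound preincubation at room temperature; progress as third-minus-first kinetic read difference.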
DNA dye displace – Counterscreen for APE1 Inhibitors: Fluorescent Dye Displacement Assay. shares compounds with APE1 inh-1. 480 compounds, 7% hits. DNA fluorescent dye displacement counterscreen, fluorescence. AID 2564, 2010. Potency, µM (titrated, usually from 28.5 µM), for inactives: at the top dose activity change, negative = inhibition, actives largely listed as inhibitors;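 also: loss of thiazole orange fluorescence as the dye is displaced from duplex DNA; 0% = ThO with dsDNA and no compound and -100% = ThO without dsDNA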
Endo IV inh – Counterscreen for APE1 Inhibitors: qHTS Assay for Inhibitors of Endonuclease IV | Potency, µM (titrated, usually from 27.1 µM), inactives show top-dose activity change, negative = inhibition, most hits filed as inhibitors | AID 2565, 2010 | 560 compounds, 4% hits | E. coli Endo IV, fluorogenic AP-site DNA cleavage | shares compounds with APE1 inh-1;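 also: plate controls were uninhibited enzyme wells for no effect and no enzyme buffer wells for full effect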
APE1 inh-2 – Confirmation qHTS Assay for Inhibitors of the Human Apurinic/apyrimidinic Endonuclease 1 (APE1) | shares compounds with APE1 inh-1 | 750 compounds, 44% hits | AID 2572, 2010 | purified APE1, fluorogenic abasic-site DNA cleavage | Potency, µM (doses to about 57.1 µM), without a hit: at the top dose activity change, negative = inhibition, usual class: inhibitors; also: % is scaled to controls: 0 for no effect and ±100 for the full control effect; nearly all actives have a fitted effect of over 30% in size
APE1 FP inh – qHTS FP-Based Assay for Inhibitors of the Human Apurinic/apyrimidinic Endonuclease 1 (APE1); 480 compounds, 7% hits; AID 2573, 2010; APE1 binding to TAMRA-labelled double-stranded DNA, fluorescence polarization displacement; shares compounds with APE1 inh-1; Potency, µM (highest dose often 28.5 µM), for the others: at the highest dose activity, negative = inhibition, usual class: inhibitors; also: % is scaled to controls: 0 for no effect and ±100 for the full control effect
RECQ1 conf – Confirmation qHTS Assay for Inhibitors of RecQ-Like Dna Helicase 1 (RECQ1) | shares compounds with RECQ1 helicase | RECQ1 helicase DNA unwinding, fluorescence | Potency, µM (highest dose often 229 µM), without a hit: at the highest dose activity change, negative = inhibition, usual class: inhibitors | 610 compounds, 28% hits; also: % is scaled to controls: 0 for no effect and ±100 for the full control effect; nearly all actives have a fitted effect of over 45% in size
ADP FP counter – Counterscreen for RECQ1 Inhibitors: ADP Fluorescence Polarization Displacement Assay; AID 2711, 2010; shares compounds with RECQ1 helicase; 530 compounds, 27% hits; Potency, µM (doses to about 228 µM), for inactives: top-dose activity change, negative = inhibition, usual class: inhibitors; ADP fluorescence polarization displacement counterscreen; also: % is scaled to controls: 0 for no effect and ±100 for the full control effect; nearly all actives have a fitted effect of over 45% in size
L3MBTL1 inh-2 – qHTS Assay for the Inhibitors of L3MBTL1: Hit Validation. 500 compounds, 91% hits. shares compounds with L3MBTL1 inh-1. L3MBTL1 methyl-lysine binding inhibition, biochemical qHTS. Potency, µM, most hits filed as inhibitors. AID 540279, 2011; also: nearly all actives have a fitted effect of over 70% in size
L3MBTL1 ctr – qHTS Assay for the Inhibitors of L3MBTL1: Hit Validationin AlphaScreen Counterscreen. shares compounds with L3MBTL1 inh-1. AlphaScreen counterscreen, signal inhibition. Potency, µM (doses to about 57.1 µM), for inactives: at the top dose activity change, negative = inhibition, hits mostly inhibitors. 500 tested, under 10 active; also: 0% is about no effect
Starred values were filed as active, the others as inactive; i = inactive; ? = inconclusive; · = no result given; ! = not active in a repeat; [ ] = another dose, or the depositor's remark. Calls follow the shape of the dose curve; as a rule, active = well fitted curve in the direction sought with a large enough effect; inconclusive = small, poorly fitted or top-dose-only effect, or another doubt; inactive = no such curve, though single readings can be large; an effect the other way counts as inactive or inconclusive. Potency is read from the fitted curve at half-maximal effect.

SMILES	RECQ1 helicase	BLM inh	L3MBTL1 inh-1	APE1 inh-1	DNA dye displace	Endo IV inh	APE1 inh-2	APE1 FP inh	others
Cc1cccc(OCCn2cccc2/C=C2/C(=O)NC(=O)N(Cc3ccco3)C2=O)c1	8.91µM*	25.1µM*	20µM*	7.94µM*	0.2%	4.7%	12.6µM*	?	RECQ1 conf=?;ADP FP counter=-2.9%[91.9 µM];L3MBTL1 inh-2=?;L3MBTL1 ctr=?
O=C1C=CC(=O)c2c(O)cccc21	4.47µM*	5.62µM*	·	0.316µM*	·	-28.7%[57.1 µM]	?	·	RECQ1 conf=7.94µM*;ADP FP counter=?
CC(N)C(O)c1ccc(O)c(O)c1 (centres undefined)	7.08µM*!	3.3%	·	1.41µM*!	-4.6%[57.1 µM]	35.7%[57.1 µM]	-2.2%	-0.5%[57.1 µM]	RECQ1 conf=?;ADP FP counter=14.1µM*
NC(Cc1cc(O)c(O)cc1O)C(=O)O (centres undefined)	0.631µM*	·	0.159µM*	0.106µM*	·	-17.0%[57.1 µM]	0.794µM*	·	RECQ1 conf=44.7µM*;ADP FP counter=20µM*
Cc1cc(/C=C2\C(=O)NC(=O)N(c3cccc(F)c3)C2=O)c(C)n1-c1cc(C(=O)O)cc(C(=O)O)c1	i	-5.7%	7.94µM*	?	-7.4%	-5.3%	?	-1.6%	L3MBTL1 inh-2=1.5*;L3MBTL1 ctr=-9.9%
CC1=C[C@@H]2c3cccc4[nH]cc(c34)C[C@H]2N(C)C1	-19.7%	-0.9%	·	?	·	·	·	·
COc1ccc(CN2C(=O)NC(=O)/C(=C\c3ccco3)C2=O)cc1	?	?	7.94µM*	22.4µM*	?	1.9%	14.1µM*	-8.4%	L3MBTL1 inh-2=2.67*;L3MBTL1 ctr=-23.1%
COc1ccc(CCN)cc1O	-2.1%	·	·	10.6%	·	·	·	·
C=C(Cl)Cl	-2.9%	·	·	1.6%	·	·	·	·
CC(=O)OCC1=C(C(=O)O)N2C(=O)C(NC(=O)CCCC(N)C(=O)O)C2SC1 (centres undefined)	3.3%	?	·	22.4µM*	-1.3%[57.1 µM]	27.3%[57.1 µM]	-7.3%	30.2%[57.1 µM]
Clc1cnc(Oc2ccc(Oc3ncc(Cl)cc3Cl)cc2)c(Cl)c1	-7.4%	-2.5%	·	-7.6%	·	-0.6%[57.1 µM]	-11.1%	·
CCc1c(C(=O)OC)ncc2[nH]c3cc(OC)c(OC)cc3c12	-3.9%	·	·	-8.7%	·	-54.1%[57.1 µM]	-27.1%	·
C=CCOC(C)=O	-13.4%	·	·	-2.9%	·	·	·	·
NCCc1cc(O)c(O)cc1O	8.91µM*	?	·	0.398µM*	?	-14.4%[57.1 µM]	?	28.2µM*!	RECQ1 conf=126µM*;ADP FP counter=100µM*
CC1=C2C3OC(=O)C(C)C3CC[C@@]2(C)C=CC1=O (some centres undefined)	-16.2%	1.7%	4.5%	?	·	-4.5%[57.1 µM]	-4.3%	·
CC[C@@]1(O)C(=O)OCc2c1cc1n(c2=O)Cc2cc3ccccc3nc2-1	-3.1%	5.2%	·	9.4%	·	-4.6%[57.1 µM]	-22.5%	·
N[C@@H](Cc1cc(I)c(O)c(I)c1)C(=O)O	?	0.2%	4.8%	0.2%	·	·	·	·
Cc1cc(/C=C2\C(=O)NC(=O)N(Cc3ccccc3)C2=O)c(C)n1C1CC1	i	-1.5%	-5.0%	0.2%	·	·	·	·
C/C(O)=C1\C(=O)[C@@H]2[C@H]3c4c[nH]c5cccc(c45)C[C@H]3C(C)(C)N2C1=O	5.9%	·	·	15.2%	·	·	·	·
O=C1NC(=O)N(c2ccc3c(c2)OCO3)C(=O)/C1=C\c1ccc(-c2ccccc2C(=O)O)o1	-16.4%	-1.7%	?	20µM*	13.9%	-3.5%	10µM*	4.6%
CCC1OC2(C)C(O)C(/C=C/C=C/C=C/c3oc(=O)cc(OC)c3C)OC1(C)C2OC(C)=O (centres undefined)	-17.8%	-0.2%	·	-9.2%	·	·	·	·
Cc1cc(/C=C2/C(=O)NC(=O)N(Cc3ccco3)C2=O)c(C)n1-c1ccccc1	28.2µM*	-27.6%	-28.2%	?	4.0%	8.4%	?	-3.2%
CCC(Cl)[N+](=O)[O-] (centres undefined)	-4.5%	·	·	0.2%	·	·	·	·
N#CC(Cl)Cl	-2.4%	·	·	3.3%	·	·	·	·
C=CC[C@]1(O)CC[C@H]2[C@@H]3CCC4=CCCC[C@@H]4[C@H]3CC[C@@]21C	·	·	·	6.2%	·	·	·	·
O=NN(c1ccccc1)c1ccccc1	-16.9%	·	·	-1.4%	·	·	·	·
CN1Cc2ccccc2[C@@H]2c3cccc4[nH]cc(c34)C[C@H]21	-11.1%	2.2%	·	?	-5.8%[57.1 µM]	-22.0%[57.1 µM]	?	-9.1%[57.1 µM]
CN(C)C(=O)Cl	-3.5%	·	·	0.1%	·	·	·	·

Compound activity from PubChem BioAssay.
